Experimental data reported in PubChem BioAssay (NCATS).
Records with an inconclusive call do not appear. Calls of active or inactive are those of the source. The call rests on the fitted dose curve; in most records, active means well fitted curve in the direction sought with a large enough effect; inconclusive means small, poorly fitted or top-dose-only effect, or another doubt; inactive means no such curve, though single readings can be large; an effect the other way counts as inactive or inconclusive.

What was measured:
[1] = Quantitative High-Throughput drug screen in 47 multiple myeloma cell lines against the NCATS MIPE library collection: FR4_PLB cell viability assay (AID 1918924; further: nearly all actives have a fitted effect of over 35% in size)
Summary of the method: (§1)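 Inhibition of cell viability is measured here. Each line was plated at 500 cells per well, treated with MIPE 4.0 drugs, kept 48 hours at 37C, then assayed for ATP content by CellTiter-Glo luminescence.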

[2] = Quantitative High-Throughput drug screen in 47 multiple myeloma cell lines against the NCATS MIPE library collection: Delta47_JCRB cell viability assay (AID 1918925; further: nearly all actives have a fitted effect of over 45% in size)
Summary of the method: (§2)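 Relative luminescence from CellTiter-Glo served as the viability signal, referenced to DMSO-treated (100%) and cell-free medium (0%) controls. Treatment lasted 48 hours at 37C with 500 cells per well.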

[3] = Quantitative High-Throughput drug screen in 47 multiple myeloma cell lines against the NCATS MIPE library collection: EJM_DSMZ cell viability assay (AID 1918926; further: nearly all actives have a fitted effect of over 30% in size)
Summary of the method: as §2

[4] = Quantitative High-Throughput drug screen in 47 multiple myeloma cell lines against the NCATS MIPE library collection: AMO1_DSMZ cell viability assay (AID 1918927; further: nearly all actives have a fitted effect of over 30% in size)
Summary of the method: as §2

[5] = Quantitative High-Throughput drug screen in 47 multiple myeloma cell lines against the NCATS MIPE library collection: ARP1_JJKsccF8 cell viability assay (AID 1918928; further: nearly all actives have a fitted effect of over 40% in size)
Summary of the method: (§3)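 Myeloma cells at 500 per well in 1536-well format treated with MIPE 4.0 library by pin transfer for 48 h at 37C, 5% CO2. Viability from ATP luminescence (CellTiter-Glo), normalized to DMSO (100%) and media-only (0%) wells.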

[6] = Quantitative High-Throughput drug screen in 47 multiple myeloma cell lines against the NCATS MIPE library collection: ARD_JJKsccE7 cell viability assay (AID 1918929)
Summary of the method: as §2

[7] = Quantitative High-Throughput drug screen in 47 multiple myeloma cell lines against the NCATS MIPE library collection: Karpas620_DSMZ cell viability assay (AID 1918959); further: nearly all actives have a fitted effect of over 30% in size
Summary of the method: as §1

[8] = Quantitative High-Throughput drug screen in 47 multiple myeloma cell lines against the NCATS MIPE library collection: KMM1_JCRB cell viability assay (AID 1918960); further: nearly all actives have a fitted effect of over 30% in size
Summary of the method: as §3

[9] = Quantitative High-Throughput drug screen in 47 multiple myeloma cell lines against the NCATS MIPE library collection: Karpas417_ECACC cell viability assay (AID 1918961); conditions: Karpas417 myeloma viability, CellTiter-Glo ATP luminescence, 48 h; viability (% of DMSO): at 45.8 µM (top of the series)
Summary of the method: (§4)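 qHTS of the MIPE 4.0 collection: 500 myeloma cells/well, 48 h drug exposure at 37C in 5% CO2, then CellTiter-Glo for 5 min at room temperature before luminescence reading.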

[10] = Quantitative High-Throughput drug screen in 47 multiple myeloma cell lines against the NCATS MIPE library collection: KHM11_PLB cell viability assay (AID 1918962); further: nearly all actives have a fitted effect of over 35% in size
Summary of the method: as §1

[11] = Quantitative High-Throughput drug screen in 47 multiple myeloma cell lines against the NCATS MIPE library collection: JIM3_ECACC cell viability assay (AID 1918963; further: nearly all actives have a fitted effect of over 35% in size)
Summary of the method: as §1

[12] = Quantitative High-Throughput drug screen in 47 multiple myeloma cell lines against the NCATS MIPE library collection: JIM1_ECACC cell viability assay (AID 1918964)
Summary of the method: as §2

[13] = Quantitative High-Throughput drug screen in 47 multiple myeloma cell lines against the NCATS MIPE library collection: INA6_PLB cell viability assay (AID 1918965; further: nearly all actives have a fitted effect of over 55% in size)
Summary of the method: as §4

[14] = Quantitative High-Throughput drug screen in 47 multiple myeloma cell lines against the NCATS MIPE library collection: JJN3_DSMZ cell viability assay (AID 1918966; further: nearly all actives have a fitted effect of over 50% in size)
Summary of the method: as §2

[15] = Quantitative High-Throughput drug screen in 47 multiple myeloma cell lines against the NCATS MIPE library collection: H1112_PLB cell viability assay (AID 1918967; further: nearly all actives have a fitted effect of over 30% in size)
Summary of the method: as §2

[16] = Quantitative High-Throughput drug screen in 47 multiple myeloma cell lines against the NCATS MIPE library collection: Karpas25_ECACC cell viability assay (AID 1918968; further: nearly all actives have a fitted effect of over 35% in size)
Summary of the method: as §2

[17] = Quantitative High-Throughput drug screen in 47 multiple myeloma cell lines against the NCATS MIPE library collection: KMS27_JCRB cell viability assay (AID 1918970); further: nearly all actives have a fitted effect of over 30% in size
Summary of the method: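 Viability inhibition screen, 48 h compound exposure, luminescent ATP read-out.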

[18] = Quantitative High-Throughput drug screen in 47 multiple myeloma cell lines against the NCATS MIPE library collection: KMS12BM_JCRB cell viability assay (AID 1918971); further: nearly all actives have a fitted effect of over 35% in size
Summary of the method: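 Steps: seed 500 cells per well; pin-transfer MIPE 4.0 library; incubate 48 h at 37C, 5% CO2, humidified; add CellTiter-Glo, 5 min room temperature; read luminescence.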

[19] = Quantitative High-Throughput drug screen in 47 multiple myeloma cell lines against the NCATS MIPE library collection: KMS12PE_JCRB cell viability assay (AID 1918972); further: nearly all actives have a fitted effect of over 30% in size
Summary of the method: as §4

[20] = Quantitative High-Throughput drug screen in 47 multiple myeloma cell lines against the NCATS MIPE library collection: KMS20_JCRB cell viability assay (AID 1918973); further: nearly all actives have a fitted effect of over 45% in size
Summary of the method: as §2
Potency means the concentration at half of the fitted maximal effect.

O=C(CCCCCCNC(=O)c1cnc(N(c2ccccc2)c2ccccc2)nc1)NO
active: Potency [1] 2960 nM | Potency [2] 3320 nM | Potency [3] 13200 nM | Potency [4] 4690 nM | Potency [5] 2960 nM | Potency [6] 4690 nM | Potency [7] 5900 nM | Potency [8] 4180 nM | Potency [9] 590 nM | Potency [10] 10500 nM | Potency [11] 16600 nM | Potency [12] 4690 nM | Potency [13] 2640 nM | Potency [14] 4180 nM | Potency [15] 13200 nM | Potency [16] 4180 nM | Potency [17] 5260 nM | Potency [18] 2960 nM | Potency [19] 5900 nM | Potency [20] 8330 nM

CC(=O)OCCN1C(=O)c2c(C)nc3ccc(S(=O)(=O)N4CCOCC4)cc3c2C1=O
active: viability (% of DMSO) [9] 109%
inactive: Potency [1] | Potency [2] | Potency [3] | Potency [4] | Potency [5] | Potency [6] | Potency [7] | Potency [8] | Potency [11] | Potency [12] | Potency [13] | Potency [16] | Potency [18] | Potency [19]

CN1CCN(Cc2ccc(NC(=O)Nc3ccc(Oc4cc(NC(=O)C5CC5)ncn4)cc3)cc2C(F)(F)F)CC1
inactive: Potency [4] | Potency [6] | Potency [7] | Potency [8] | Potency [9] | Potency [19]
active: Potency [1] 296 nM | Potency [2] 148 nM | Potency [3] 332 nM | Potency [5] 372 nM | Potency [10] 132 nM | Potency [13] 132 nM | Potency [14] 264 nM | Potency [15] 148 nM | Potency [16] 118 nM | Potency [18] 469 nM | Potency [20] 132 nM

COc1ccc(F)c(F)c1C(=O)c1cnc(NC2CCN(S(C)(=O)=O)CC2)nc1N
active: Potency [1] 2350 nM | Potency [2] 1180 nM | Potency [3] 2350 nM | Potency [4] 833 nM | Potency [5] 2350 nM | Potency [6] 1180 nM | Potency [7] 2640 nM | Potency [8] 1870 nM | Potency [9] 743 nM | Potency [10] 1870 nM | Potency [11] 1870 nM | Potency [12] 1180 nM | Potency [13] 1320 nM | Potency [14] 1320 nM | Potency [15] 1870 nM | Potency [16] 1180 nM | Potency [17] 1320 nM | Potency [18] 1180 nM | Potency [19] 1870 nM | Potency [20] 2090 nM

CNC(=O)c1nn(C)c2c1C(C)(C)Cc1cnc(Nc3ccc(N4CCN(C)CC4)cc3)nc1-2
active: Potency [1] 1660 nM | Potency [2] 1050 nM | Potency [3] 2640 nM | Potency [4] 1180 nM | Potency [5] 4690 nM | Potency [6] 3320 nM | Potency [7] 4690 nM | Potency [8] 935 nM | Potency [9] 833 nM | Potency [10] 1480 nM | Potency [11] 3720 nM | Potency [12] 743 nM | Potency [13] 743 nM | Potency [14] 4690 nM | Potency [15] 4690 nM | Potency [16] 2350 nM | Potency [17] 662 nM | Potency [18] 1660 nM | Potency [19] 1050 nM | Potency [20] 2960 nM

CN1CCC(CNc2ccc3ncc(-c4cccc(OC(F)(F)F)c4)n3n2)CC1
active: Potency [1] 18700 nM | Potency [2] 4690 nM | Potency [3] 26400 nM | Potency [4] 13200 nM | Potency [5] 13200 nM | Potency [6] 11800 nM | Potency [7] 10500 nM | Potency [8] 16600 nM | Potency [9] 10500 nM | Potency [10] 6620 nM | Potency [11] 9350 nM | Potency [12] 8330 nM | Potency [13] 4690 nM | Potency [15] 8330 nM | Potency [16] 7430 nM | Potency [17] 14800 nM | Potency [18] 20900 nM | Potency [19] 7430 nM | Potency [20] 3320 nM

CN(C)Cc1c(C(=O)NCCOc2ccc(C(=O)NO)cc2)oc2ccccc12
active: Potency [1] 526 nM | Potency [2] 1050 nM | Potency [3] 1870 nM | Potency [4] 526 nM | Potency [5] 526 nM | Potency [6] 590 nM | Potency [7] 743 nM | Potency [8] 469 nM | Potency [9] 372 nM | Potency [10] 1870 nM | Potency [11] 2960 nM | Potency [12] 418 nM | Potency [13] 187 nM | Potency [14] 833 nM | Potency [15] 1870 nM | Potency [16] 662 nM | Potency [17] 264 nM | Potency [18] 469 nM | Potency [19] 418 nM | Potency [20] 372 nM

Nc1ccccc1NC(=O)c1ccc(CNc2nccc(-c3cccnc3)n2)cc1
active: Potency [1] 935 nM | Potency [2] 166 nM | Potency [3] 3320 nM | Potency [4] 590 nM | Potency [5] 662 nM | Potency [6] 935 nM | Potency [7] 1660 nM | Potency [8] 1050 nM | Potency [9] 469 nM | Potency [10] 2640 nM | Potency [11] 2640 nM | Potency [13] 296 nM | Potency [15] 2640 nM | Potency [16] 833 nM | Potency [17] 2640 nM | Potency [18] 1320 nM | Potency [19] 469 nM | Potency [20] 743 nM
